A selection: hits, their analogues and other compounds. The true share with any hit is near 3.2%.
CDK5 inh – inhibitors of human CDK5/p35 kinase; inhibition, % at 10 µM; AID 488839; Q00535+Q15078; hit rate 0.01% among 330,000; Recombinant CDK5/p35, ADP-Glo luminescence, 60 min;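 active = highest replicate inhibition of at least 50% and at least 75% of replicates reaching 50%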
esBAF inh – blocks esBAF chromatin remodeling in mouse ES cells. Bmi1-luciferase knock-in reporter, 24 h; 100% = twice the neutral-well signal. reporter increase, % at 12.5 µM. hit rate 2% among 350,000; in the data active = activation above about 40%;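 note: a rise in the Bmi1 reporter signal indicates esBAF inhibition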
SMARCA2 act – increases SMARCA2 function in MMTV reporter cells; MG213 cells, MMTV-luciferase reporter, dexamethasone, overnight; activation, % at 9.1 µM; hit rate 1% among 370,000; AID 652017; in the data active = activation above about 7.8%
Dyrk1A ADPGlo – inhibitors of rat Dyrk1A kinase. Q63470. ADP-Glo luminescence, NFATc1 peptide. inhibition, % at 12.5 µM. hit rate 0.43% among 310,000; in the data active = inhibition above about 50%
dFosB activator – mouse delta FosB homodimer activation; P13346; purified delta FosB, TAMRA-CDK5 oligo fluorescence polarization; percent of positive-control signal above neutral wells; activation, % at 25 µM; hit rate 0.99% among 340,000;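 active = mean activation above about 17%, with every replicate also reaching it, limit read from the data, passing the limit was not always enough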
Target sequence (P13346 whole entry, looked up): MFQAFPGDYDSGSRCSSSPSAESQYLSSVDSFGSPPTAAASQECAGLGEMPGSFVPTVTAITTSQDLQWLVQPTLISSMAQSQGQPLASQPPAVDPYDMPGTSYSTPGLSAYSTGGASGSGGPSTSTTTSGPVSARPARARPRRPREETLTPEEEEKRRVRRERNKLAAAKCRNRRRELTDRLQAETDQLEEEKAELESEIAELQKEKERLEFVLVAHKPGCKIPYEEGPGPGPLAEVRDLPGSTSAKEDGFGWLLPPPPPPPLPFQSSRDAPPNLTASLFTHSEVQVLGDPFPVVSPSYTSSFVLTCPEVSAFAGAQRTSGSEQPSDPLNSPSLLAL
Rtt109 Vps75 – C. albicans Rtt109 histone acetyltransferase inhibition | Q5AAJ8 | purified Rtt109/Vps75, ThioGlo CoA-SH fluorescence, 4 h | inhibition, % at 34.9 µM | hit rate 0.16% among 330,000 | AID 540336;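 active = inhibition of at least 50% in every replicate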
Numbers stand for hits; i = inactive; ? = inconclusive; nt = no result shown; + = active, no number.

SMILES	CDK5 inh	esBAF inh	SMARCA2 act	Dyrk1A ADPGlo	dFosB activator	Rtt109 Vps75
C[C@@H]1CN([C@@H](C)CO)S(=O)(=O)c2ccc(-c3ccc(F)cc3)cc2O[C@@H]1CN(C)C	nt	i	nt	nt	nt	nt
COc1cccc(NC(=O)Cc2ccccc2)c1	i	64	i	i	i	i
CCCNC(=O)N(C)C[C@H]1Oc2ncc(C#CC3CC3)cc2C(=O)N([C@@H](C)CO)C[C@@H]1C	nt	i	nt	nt	nt	nt
Cc1ccc(OCc2ccc([N+](=O)[O-])cc2)c([N+](=O)[O-])n1	i	nt	i	nt	i	i
COc1cc(/C=C2\C(=O)N(c3cccc(C(=O)O)c3)N=C2C)ccc1OCc1ccccc1	nt	52	i	nt	nt	nt
Cc1cc(C)c2c(=O)n(CC(=O)N3CCC(N4CCCCC4)CC3)sc2n1	i	i	i	i	i	?
CCc1nnc(NC(=O)CSc2nnc(C3CCCCC3)n2-c2cccc(Cl)c2)s1	i	i	i	i	i	59
CCCCOC(=O)Nc1ccc(C)c(Cl)c1	i	57	i	i	i	i
Cc1ccc(NC(=O)c2cc(N3C(=O)C=CC3=O)ccc2N2CCOCC2)cc1	i	nt	i	i	i	+
O=C(O)c1ccc(N/N=C/c2cccc(F)c2)cc1	i	nt	i	i	i	i
C[C@@H]1CN([C@@H](C)CO)C(=O)c2cc(C#Cc3ccccn3)cnc2O[C@@H]1CN(C)Cc1ccccc1	nt	i	nt	nt	nt	nt
COc1ccc(NC(=O)Nc2ccc3c(c2)C(=O)N([C@@H](C)CO)C[C@@H](C)[C@H](CN(C)S(=O)(=O)c2ccccc2)OCCCC[C@H](C)O3)cc1	nt	i	nt	nt	nt	nt
Cc1noc(C)c1NC(=O)Nc1ccc2c(c1)C(=O)N([C@@H](C)CO)C[C@@H](C)[C@H](CN(C)Cc1ccc(C(=O)O)cc1)OCCCC[C@H](C)O2	nt	i	nt	nt	nt	nt
CO[C@@H]1CN(C)C(=O)c2cc(NS(=O)(=O)c3cccc(C)c3)ccc2OC[C@@H](C)N(C(=O)Cc2cccnc2)C[C@H]1C	nt	i	nt	nt	nt	nt
CC(C)CC(=O)Nc1ccc2c(c1)oc1ccccc12	i	62	i	i	i	i
CCOC(=O)c1ccc2nc(C)c(CCC(C)=O)c(Cl)c2c1	i	63	i	i	i	i
c1ccc(CNc2c3ccccc3nc3ccccc23)cc1	i	i	i	i	38	i
COc1cccc(OCCCOc2ccc([N+](=O)[O-])cc2Cl)c1	i	i	i	i	i	i
CCCc1nc2c3ccccc3ccn2c1Cc1cccc(Cl)c1	nt	i	i	nt	nt	nt
O=C(Cc1cccs1)NCc1cccc(Cl)c1	i	50	i	i	i	i
CCOC(=O)c1cnc(SCc2ccc(C)cc2)nc1N	i	61	i	i	i	i
CCOC(=O)c1c(C)[nH]c(N=Nc2ccc(C)cc2)c1C	i	62.1	i	i	i	i
CCS(=O)(=O)n1nc(-c2ccco2)nc1SC	i	i	i	i	i	i
COc1ccc(-c2ccc3n(c2=O)C[C@@H]2[C@@H](CO)[C@H](C(=O)N(C)C)[C@H]3N2Cc2cncnc2)cc1	nt	i	nt	nt	nt	nt
CC1(C)CC(=O)c2sc(NC(=O)C3CC3)nc2C1	i	i	i	i	i	i
SMILES	CDK5 inh	esBAF inh	SMARCA2 act	Dyrk1A ADPGlo	dFosB activator	Rtt109 Vps75
Cc1nn(-c2nc3ccccc3s2)c(N)c1-c1ccccc1	i	94.6	i	i	i	i
C[C@H](CO)N1C[C@H](C)[C@H](CN(C)C(=O)Nc2ccc(C(F)(F)F)cc2)Oc2ccc(NC(=O)Nc3ccc(F)cc3)cc2CC1=O	nt	i	nt	nt	nt	nt
C[C@@H]1CN([C@H](C)CO)C(=O)c2cc(C#Cc3ccccc3F)cnc2O[C@@H]1CN(C)C(=O)C1CC1	nt	i	nt	nt	nt	nt
CO[C@H]1CN(C)C(=O)c2cc(NS(=O)(=O)c3ccccc3)ccc2OC[C@@H](C)N(Cc2cccnc2)C[C@H]1C	nt	i	nt	nt	nt	nt
CC(C)[C@@H](CO)NC(=O)c1ccc2c3n(nc2c1)-c1ccc(Cl)cc1CO3	i	59.1	i	i	i	i
O=C(NCc1cccc(Cl)c1)c1ccc(-c2cccnc2)c2ccoc12	nt	i	i	nt	nt	nt
CCCCCOC(=O)c1ccc(OC(=O)c2cncc(Br)c2)cc1	i	105	i	i	i	i
O=C(Nc1cccc2ccccc12)c1ccc2sc([C@@H]3O[C@H](CO)[C@@H](O)[C@H]3O)nc2c1	nt	41.7	i	nt	nt	nt
COc1cccc(C(C(=O)NC2CCCC2)N(CCC(C)C)C(=O)CCC(=O)Nc2cc(C)on2)c1 (stereo unspecified)	i	i	i	i	i	50
COc1ccc(-n2c(COc3ccc(Cl)cc3)nnc2SCc2nc3ccccc3[nH]2)cc1	nt	nt	i	nt	nt	nt
O=C(Cc1noc2ccccc12)Nc1ccc2ccccc2c1	i	i	i	i	i	i
C[C@@H]1CCCCO[C@H](CN(C)C(=O)Nc2ccc3c(c2)OCO3)[C@H](C)CN([C@H](C)CO)C(=O)c2cc(NC(=O)Cc3ccccc3)ccc2O1	nt	i	nt	nt	nt	nt
CNc1oc(-c2ccc(OCc3ccccc3)cc2)nc1C#N	i	69	i	i	i	i
CN1C(=O)c2cc(NC(=O)C3CCCC3)ccc2OC[C@@H]2O[C@@H](CC(=O)NCC(F)(F)F)CC[C@H]21	nt	i	nt	nt	nt	nt
C[C@@H]1CN([C@H](C)CO)C(=O)c2cccc(NC(=O)Nc3ccc4c(c3)OCO4)c2O[C@H]1CN(C)S(=O)(=O)c1cccs1	nt	47	nt	nt	nt	nt
O=C(Nc1ccccc1Cl)N1[C@H](CO)[C@@H]2c3ccccc3NC[C@@H]21	nt	61	nt	nt	nt	nt
C[C@@H]1CN([C@@H](C)CO)C(=O)c2cccc(NS(=O)(=O)c3ccc(F)cc3)c2O[C@H]1CN(C)C	nt	i	nt	nt	nt	nt
C[C@@H]1CN([C@@H](C)CO)C(=O)Cc2cc(NS(=O)(=O)c3cn(C)cn3)ccc2O[C@H]1CN(C)C(=O)Nc1ccccc1	nt	i	nt	nt	nt	nt
CO[C@H]1CN(C)C(=O)c2ccc(NS(=O)(=O)c3ccccc3Cl)cc2OC[C@@H](C)NC[C@@H]1C	nt	i	nt	nt	nt	nt
CNC[C@H]1OCCCC[C@@H](C)Oc2ccc(NS(=O)(=O)c3ccccc3)cc2C(=O)N([C@@H](C)CO)C[C@H]1C	nt	i	nt	nt	nt	nt
C[C@H]1CN([C@@H](C)CO)C(=O)CCCn2nncc2CO[C@@H]1CN(C)C(=O)Nc1ccc(C(F)(F)F)cc1	nt	i	nt	nt	nt	nt
COc1cc(C2Nc3ccccc3C(=O)N2c2ccccc2)ccc1O (stereo unspecified)	i	i	i	i	i	i
C[C@H]1CN([C@@H](C)CO)C(=O)c2cccc(NS(C)(=O)=O)c2O[C@H]1CN(C)C(=O)Nc1ccccc1	nt	i	nt	nt	nt	nt
Fc1cccc(NCc2cn3ccccc3n2)c1	i	60	i	i	i	i
CCCc1nc(-c2ccc(-c3ccc(F)cc3)cc2)no1	i	58	i	i	i	i
OC(Cc1nc2ccccc2[nH]1)c1ccccc1Cl (stereo unspecified)	i	55	i	i	i	i
Cc1cnc(C(=O)Nc2nnc(C)s2)cn1	i	nt	i	i	i	i

Screens as filed in PubChem.
